Laboratory results taken from PubChem BioAssay AID1159580 (chemical genetic matrix, 2015).
Hit rate of the full screen: of about 5,500 compounds, about 2,000 (36%) were called active. Inconclusive results (about 18%) are left out. Rule as the data show it: active = normalized growth mostly below about 0.91 (no sharp cut-off); inconclusive = no clear call, values can overlap the other calls; inactive = mostly above about 0.92. This is one part of the list.

Test: chemical genetic growth profiling, strain panel (AID 1159580);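 also: tested at 20 µM; growth read once vehicle control cultures reached saturation at 30 °C; 1 = growth at the plate median or of vehicle wells; lower values mean less growth of the strain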
Conditions: S. cerevisiae deletion strains, growth OD

Measured: normalized growth

CC(C)(C)NCC(O)c1cc(Cl)c(N)c(Cl)c1 (centres undefined)
inactive: locus YAL013W, strain DEP1, stronger effect = lower value 1.01 | locus YAL021C, strain ccr4, stronger effect = lower value 0.985 | locus YAL026C, strain drs2, stronger effect = lower value 1 | locus YAL030W, strain snc1, stronger effect = lower value 1 | locus YBL061C, strain skt5, stronger effect = lower value 1 | locus YBR009C, strain hhf1, stronger effect = lower value 1 | locus YBR021W, strain FUR4, stronger effect = lower value 1 | locus YBR023C, strain chs3, stronger effect = lower value 1 | locus YBR171W, strain sec66, stronger effect = lower value 1 | locus YBR229C, strain ROT2, stronger effect = lower value 1.01 | locus YBR231C, strain swc5, stronger effect = lower value 0.992 | locus YBR279W, strain paf1, stronger effect = lower value 1.01 | locus YCL011C, strain gbp2, stronger effect = lower value 1.01 | locus YCL016C, strain dcc1, stronger effect = lower value 0.998 | locus YCL029C, strain bik1, stronger effect = lower value 0.993 | locus YCL061C, strain MRC1, stronger effect = lower value 1.01 | locus YCL069W, strain vba3, stronger effect = lower value 0.992 | locus YCR088W, strain abp1, stronger effect = lower value 0.998 | locus YDL005C, strain med2, stronger effect = lower value 0.996 | locus YDL035C, strain GPR1, stronger effect = lower value 1.01 | locus YDL040C, strain nat1, stronger effect = lower value 0.988 | locus YDL074C, strain BRE1, stronger effect = lower value 1 | locus YDL101C, strain DUN1, stronger effect = lower value 1.01 | locus YDL134C, strain PPH21, stronger effect = lower value 1.02 | locus YDL185W, strain tfp1, stronger effect = lower value 1 | locus YDL192W, strain arf1, stronger effect = lower value 1 | locus YDR001C, strain nth1, stronger effect = lower value 0.995 | locus YDR069C, strain doa4, stronger effect = lower value 0.989 | locus YDR101C, strain arx1, stronger effect = lower value 0.983 | locus YDR137W, strain rgp1, stronger effect = lower value 1 | locus YDR150W, strain NUM1, stronger effect = lower value 1.02 | locus YDR159W, strain sac3, stronger effect = lower value 0.978 | locus YDR162C, strain NBP2, stronger effect = lower value 1 | locus YDR195W, strain ref2 0.961 | locus YDR297W, strain sur2, stronger effect = lower value 1 | locus YDR318W, strain mcm21, stronger effect = lower value 0.994 | locus YDR334W, strain swr1, stronger effect = lower value 1 | locus YDR335W, strain msn5, stronger effect = lower value 0.994 | locus YDR388W, stronger effect = lower value 0.992 | locus YDR392W, strain spt3, stronger effect = lower value 0.876 | locus YDR502C, strain sam2, stronger effect = lower value 1.01 | locus YEL003W, strain gim4, stronger effect = lower value 1 | locus YEL037C, strain rad23, stronger effect = lower value 0.998 | locus YEL061C, strain CIN8 (second series), stronger effect = lower value 1 | locus YEL061C, strain CIN8, stronger effect = lower value 1.01 | locus YER015W, strain faa2, stronger effect = lower value 0.999 | locus YER016W, strain bim1, stronger effect = lower value 1 | locus YER110C, stronger effect = lower value 0.998 | locus YER111C, strain swi4, stronger effect = lower value 1.01 | locus YER155C, strain BEM2 (second series), stronger effect = lower value 1.01 | locus YER155C, strain BEM2, stronger effect = lower value 1.02 | locus YER167W, strain BCK2, stronger effect = lower value 1.01 | locus YFR010W, strain ubp6, stronger effect = lower value 0.994 | locus YGL078C, strain dbp3, stronger effect = lower value 1.01 | locus YGL086W, strain mad1, stronger effect = lower value 0.997 | locus YGL167C, strain pmr1, stronger effect = lower value 1 | locus YGL173C, strain kem1, stronger effect = lower value 0.996 | locus YGL227W, strain vid30, stronger effect = lower value 1 | locus YGL240W, strain doc1, stronger effect = lower value 0.98 | locus YGL248W, strain PDE1, stronger effect = lower value 1 | locus YGL253W, strain hxk2, stronger effect = lower value 0.984 | locus YGR078C, strain PAC10, stronger effect = lower value 1.01 | locus YGR135W, strain pre9, stronger effect = lower value 1.01 | locus YGR229C, strain SMI1, stronger effect = lower value 1.01 | locus YGR252W, strain gcn5, stronger effect = lower value 1.04 | locus YHR013C, strain ard1, stronger effect = lower value 0.983 | locus YHR027C, strain rpn1, stronger effect = lower value 0.994 | locus YHR030C, strain SLT2, stronger effect = lower value 1.01 | locus YHR079C, strain IRE1 (second series), stronger effect = lower value 1 | locus YHR094C, strain hxt1, stronger effect = lower value 1 | locus YHR129C, strain ARP1, stronger effect = lower value 1.02 | locus YHR142W, strain chs7, stronger effect = lower value 0.997 | locus YHR200W, strain rpn10, stronger effect = lower value 1 | locus YIL066C, strain RNR3, stronger effect = lower value 1.01 | locus YIL073C, strain SPO22, stronger effect = lower value 1 | locus YIL125W, strain kgd1, stronger effect = lower value 1 | locus YIR030C, strain dcg1, stronger effect = lower value 0.995 | locus YJL092W, strain hpr5, stronger effect = lower value 0.997 | locus YJL095W, strain BCK1 (second series), stronger effect = lower value 1 | locus YJL095W, strain BCK1, stronger effect = lower value 1.01 | locus YJL115W, strain asf1, stronger effect = lower value 1 | locus YJL129C, strain trk1, stronger effect = lower value 0.996 | locus YJL134W, strain LCB3, stronger effect = lower value 1.01 | locus YJL154C, strain vps35, stronger effect = lower value 1 | locus YJL164C, strain tpk1, stronger effect = lower value 1 | locus YJL166W, strain qcr8, stronger effect = lower value 0.991 | locus YJL168C, strain set2, stronger effect = lower value 0.992 | locus YJL187C, strain SWE1 (second series), stronger effect = lower value 1.01 | locus YJL187C, strain SWE1, stronger effect = lower value 1
